Values joined by “and” are separate entries in the source; they are usually repeats but may differ in a detail not shown here. Equal entries are not always repeated. This is part of a sample that, as a whole, favours compounds with a hit. Of some 83,000 tested, about 20% had one in any assay.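 Results are percent growth after 48 hours of single-concentration exposure. 100 means growth as in untreated cells, lower positive values show inhibition; negative values down to -100 show cell death.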 Active and inactive are the calls of the source. Rule for the calls: active = growth percent below 10; inactive = the rest.
Each molecule was assayed on HL-60(TB) leukemia (assay: NCI-60 one-dose screen, 48 h (100 = growth as untreated, 0 = no growth, -100 = all killed)). Details: 10 µM unless noted.

SMILES	growth
O=C(c1ccccc1)c1cc2ccccc2oc1=O	64.6% (inactive)
O=[N+]([O-])c1cccc(-c2nc3cc4nc5ccccc5[nH]c4cc3n2)c1	91.5% (inactive)
O=C1/C(=C/c2cccs2)SC(=S)N1CCCN1CCOCC1	90.4% (inactive)
COc1ccc(C2=CC(c3ccc(OC)cc3Br)N3C=CSC3=N2)cc1 (stereo not given)	61.4% (inactive)
Cc1c(-n2nnc(-c3nc4ccccc4s3)c2N)c(=O)n(-c2ccccc2)n1C	99.2% (inactive)
O=C1c2cccc3cccc(c23)C(=O)N1N1C(=O)c2cccc3c(N4CCOCC4)ccc(c23)C1=O	125% (inactive)
CCc1cccc2c3c(sc12)C(c1ccc(Cl)cc1)C(C#N)=C(N)O3 (stereo not given)	-8.89% (active)
C[N+]1(CCCCC[N+]2(C)CCCC2)CCCC1	110% (inactive)
CN1C(=O)N(C)C2Nn3c(s/c(=C\c4ccc(C(F)(F)F)cc4)c3=O)=NC21 (stereo not given)	98.9% (inactive)
FC(F)(F)c1ccc(-c2cn3nc(-c4c[nH]c5ccc(Br)cc45)sc3n2)cc1	96.9% (inactive)
CN(C)CCCn1c(=O)c2ccccc2c2cnc3[nH]ccc3c21	5.9% (active)
Cn1cnc([N+](=O)[O-])c1Sc1nc(N)nc2nc[nH]c12	59.9% (inactive)
COC(=O)CCCNC(=O)C(=O)c1c(O)c(O)c(C(C)C)c2cc(C)c(-c3c(C)cc4c(C(C)C)c(O)c(O)c(C(=O)C(=O)NCCCC(=O)OC)c4c3O)c(O)c12	11.3% (inactive)
COc1ccc(C2=Cn3c(CCC(=O)c4nc5ccccc5[nH]4)nnc3SC2)cc1	95.6% (inactive)
COc1ccc(CCn2cnn3c(=O)c4ccccc4nc3c2=O)cc1OC	92.4% (inactive) and 103% (inactive)
O=C1Nc2ccc(C(=O)O)c(O)c2C1=O	99.8% (inactive)
COc1ccc2c(c1)C(=O)c1c-2c(OCCN(C)C)nc2cc(OC)ccc12	27.2% (inactive)
CNC(C)=O	107% (inactive)
Cc1ccc2[nH]c(=O)cc(-n3nncc3Cn3c4ccccc4c4ccccc43)c2c1	107% (inactive)
O=C1Nc2ccc(Cl)cc2C12Nc1cc(Cl)ccc1S2 (stereo not given)	42.6% (inactive)

SMILES	growth
COc1ccc(-c2ncnc3c2ncn3C/C=C/CCl)cc1	65% (inactive) and 79.4% (inactive)
CCOCC(O)(c1ccc(Cl)cc1)c1ccc(Cl)cc1	106% (inactive)
C#CCC(C(=O)OCC)C(=O)OCC	101% (inactive)
O=C(NCCCl)c1cc(Cl)cc(Cl)c1	95.5% (inactive)
O=C1c2ccccc2CN1c1ccccc1	75.1% (inactive)
COc1ccc(C2=NN(C(=O)c3cc(OC)c(OC)c(OC)c3)C(c3ccc(Cl)cc3)C2)cc1OC (stereo not given)	-54% (active)
COc1ccc(-n2sc(=O)n(Cc3ccc(COC(=O)C(C)c4ccc(CC(C)C)cc4)cc3)c2=O)cc1 (stereo not given)	-43.3% (active)
Fc1ccc(CNc2c3ccccc3nc3ccccc23)c(F)c1	58.3% (inactive)
CNC(=O)c1cc(Oc2ccc(NC(=O)Nc3ccc(Cl)c(OC(C)C)c3)c(F)c2)ccn1	59.6% (inactive)
COc1cc(/C=C/C(=O)c2ccc(Nc3ncnc4cc(OC)c(OC)cc34)cc2)cc(OC)c1	94.2% (inactive)
Nc1nc(=S)c2ncn(C3OC(COC(=O)c4ccc(Cl)cc4)C(OC(=O)c4ccc(Cl)cc4)C3OC(=O)c3ccc(Cl)cc3)c2[nH]1 (stereo not given)	93.7% (inactive)
N#Cc1c(-c2ccccc2)cc(-c2ccccc2)n(CCC(=O)O)c1=O	13.8% (inactive)
c1csc([C@@H]2C[C@@H]3Cc4ccc5ccccc5c4N2O3)c1	104% (inactive)
CCCCN(CCCC)CC(O)CN(CC)CC (stereo not given)	108% (inactive)
Cc1ccc2c3c(c(=O)[nH]c2c1)C1(C(C#N)=C(N)O3)c2cc(Br)ccc2-c2ccc(Br)cc21	83.7% (inactive)
CCOc1ccc(C(=O)Cc2ccccc2)cc1	97.4% (inactive)
Fc1ccc(Nc2nc3nonc3nc2Nc2ccc(I)cc2)cc1	-46.3% (active)
Nc1c(C(=O)Nc2ccccc2C(F)(F)F)sc2nc3c(cc12)CCC3	86.8% (inactive)
COc1ccc(C(=O)COc2ccc(/C=C3\Oc4ccccc4C3=O)cc2)cc1	76% (inactive)
Oc1ccccc1/C=N\NC(=S)N/N=C/c1ccccc1O	-7.82% (active) and 18.6% (inactive)

— PubChem BioAssay (NCI)
